# Data: ChEMBL document CHEMBL4888484, “Replenishing the malaria drug discovery pipeline: Screening and hit evaluation of the MMV Hit Generation Library 1 (HGL1) against asexual blood stage Plasmodium falciparum ,using a nano luciferase reporter read-out” (2022)
# The whole screen tested about 150,000 compounds, of which about 540 (0.36%) showed an effect of 50% or more. Shown is part of a subset that was picked to be rich in strong results.
# Test system: Plasmodium falciparum
# Assay: Primary screen in NF54 nanoGlo assay, in single point, at 2uM, 72h; a lower Z score goes with more inhibition
# Format: functional, Erythrocyte
# Settings: timepoint 72 hour
SMILES,% Inhibition [%],Z score
Cc1ccc(CNC(=O)NCC(=O)N2CCC=C(F)C2)cc1,0,0.03
CCCC(CCC)C(=O)Nc1ccc(O)cc1C(=O)O,40,-0.25
COc1ccc(F)cc1S(=O)(=O)N1CCc2ncncc2C1,-3,0.62
C[C@@]1(C(=O)NCc2ccccc2)Cn2nc(-c3ccccc3)cc2C(=O)N1C1CC1,9,-1.39
C[C@@H](c1nc(C(C)(C)C)no1)N1CCN(C(c2ccccc2)c2ccccc2)CC1,-18,1.54
O=C(CCc1c(F)cccc1Cl)N1CC(Nc2cnccn2)C1,-6,0.7
COc1ccc(-c2nccn3cc(C(=O)N4CCCCCC4)nc23)cc1,51,0.03
COc1ccc(CCc2nc(NC(=O)[C@H]3CC(=O)N(C)C3)n[nH]2)cc1OC,15,-2.27
OCCN(CCO)C[C@H](O)COc1c(Br)cc(Br)cc1Br,-7,1.05
C[C@H](CCO)NCc1sccc1Cl,5,-0.62
CC(C)c1nccn1CC(=O)NC(C1CC1)C1CC1,1,-0.12
CCS(=O)(=O)C1CCN(Cc2cn(-c3ccc(F)c(Cl)c3)nn2)CC1,8,-0.85
COc1ccc(C(=O)Nc2ccc3nc4c(c(Nc5ccc(OC)c(OC)c5)c3c2)CCCC4)c(OC)c1,-8,0.97
CC(C)[C@H](NC(=O)Nc1cc(Cl)ccc1Cl)c1ncc[nH]1,-5,0.62
Cc1cc(-c2cncc(CN3CCCCC3)c2)ccc1F,50,-1.27
CNC(=O)CCCC(=O)Nc1ccc(Br)cc1O,-9,0.88
CCc1cnccc1NC(=O)CCCC1CCOCC1,-3,0.38
COc1nc(NCC2CCN(CC(C)C)CC2)ncc1F,-2,0.24
Fc1cc(Br)cnc1CN1CCC[C@H]1c1ncn[nH]1,19,-2.4

SMILES,% Inhibition [%],Z score
Cc1cncc(C(=O)NC[C@@H](CO)Cc2ccc(Cl)cc2)c1,-7,0.93
C[C@]1(C(=O)Nc2cn[nH]c2)CCCN(C(=O)c2ccccc2)C1,-8,1.66
CCOc1cc(CNc2ccc3c(c2)OCO3)ccc1OC,-1,0.26
CCCCc1ccc(NCc2c[nH]c3ccccc23)cc1,1,-0.17
O=C(NCCc1nc2ccccc2[nH]1)C(F)(F)c1ccc(F)cc1,4,-0.36
OC[C@H]1CCN(c2ccnc3cc(Cl)ccc23)C[C@@H]1O,-1,0.17
Cc1cccc2ncnc(N(C)[C@@H](C)Cc3ccc(O)cc3)c12,77,-16.2
CC(C)(C)c1cc(CN2CCN(S(N)(=O)=O)CC2)n[nH]1,72,-0.86
CC(=O)Nc1ccc(-c2cn3c4ccccc4ccc3[n+]2C)cc1,87,-10.86
CCNC(=O)N1CC[C@H](Oc2ccc3ccccc3n2)C1,57,-3
O=C(CCc1cn(-c2ccccc2)nc1-c1ccc2c(c1)OCO2)NC[C@H]1CCCO1,0,0.04
O=c1nc2n(nc1-c1ccccc1)C1(CCCCC1)Nc1ccccc1-2,-10,1.25
Oc1cc(OCc2ccccc2F)ccc1-c1[nH]ncc1-c1ccccc1,52,-11.1
O=C(Nc1cc(N2CCCS2(=O)=O)ccc1O)c1cccc(Oc2cccc(C(F)(F)F)c2)c1,99,-18.11
CCc1noc(Cc2c(C)nn(-c3ccccc3)c2C)n1,-5,0.89
Cc1cc(C(=O)Nc2cccc(C(F)(F)F)c2)cc2c1N(C)S(=O)(=O)c1ccccc1-2,-3,0.47
O=C(CCc1cc2n(n1)CCN(Cc1ccc3ccccc3n1)C2)NCCO,-16,2.81
COc1ccc(Oc2cn[nH]c2-c2ccc(OCc3ccc(F)cc3)cc2O)cc1,4,-0.82
CN1CC[C@H](CN(C)Cc2ccc3cc(O)ccc3c2)C1,56,-7.71

SMILES,% Inhibition [%],Z score
Cc1ccc(-c2ccc(C(=O)Nc3cccnc3)o2)cc1Cl,-2,0.25
COc1ccc(-n2c(-c3sc(Nc4ccc(Cl)cc4)nc3C)nc3ccccc3c2=O)cc1,-3,0.38
CNC(=O)[C@@H]1CCCN1C(=O)CNC(=O)c1cccc2c1OCC2,-5,0.71
CN(C(=O)CC1(C(=O)O)CCC1)[C@H]1CCOc2ccc(Br)cc21,1,-0.26
Nc1c(S(=O)(=O)c2ccc(Cl)cc2)c2nc3ccccc3nc2n1Cc1ccc(Cl)cc1,-9,0.81
CC1CCCC(C)N1S(=O)(=O)c1ccc(NC(=O)CCC(=O)c2ccc3c(c2)OCCO3)cc1 (configuration not stated),-4,0.64
Cn1c(=O)c2c(-c3ccc(Br)cc3)n(-c3ccccn3)cc2n(C)c1=O,-5,0.83
Cc1ccccc1Cn1cnc2c1c(=O)n(C1CCCCC1)c(=O)n2-c1ccccc1Cl,70,-7.57
CCCN(CCc1cccs1)C(=O)CCc1cscn1,-14,1.18
COCC1(CNC(=O)CNC(C)=O)CCCC1,-5,0.85
O=C(N[C@H]1CCS(=O)(=O)C1)c1cccc(Oc2cccc(C(F)(F)F)c2)c1,-25,2.94
COc1ccc(S(=O)(=O)N2CCOC[C@H](Oc3ccccc3)C2)cc1,31,-3.47
c1ccc(-c2nc(C[n+]3ccc4c(c3)CCCC4)cs2)cc1,63,-6.15
c1nc(NCCC2CCCCC2)c2cnoc2n1,7,-0.88
O=S(=O)(Cc1ccc(OC(F)(F)F)cc1)Nc1cccnc1-n1cccn1,2,-0.39
O=S(=O)(c1cccnc1)N1CC[C@H](Oc2ccncc2Cl)C1,-6,1.14
COc1ccc(CN2C(=O)Cc3ccccc3[C@@H](C(=O)O)[C@@H]2c2ccccc2)c(OC)c1,0,-0.05
CCN(CC)C(=O)c1cnc2snc(C)c2c1N1CCC(C(=O)Nc2ccc(Br)c(C)c2)CC1,1,-0.18
